Screening data: PubChem, National Center for Advancing Translational Sciences (NCATS)
The list is not random: actives were taken first. Their share in the collection is about 5.3%.
JMJD2E inh = qHTS Assay for Inhibitors of Human Jumonji Domain Containing 2E (JMJD2E); Lysine-specific demethylase 4E (Homo sapiens), B2RXH2; Potency, µM (doses to about 57.1 µM), for inactives: top-dose activity change, negative = inhibition, usual class: inhibitors; AID 2147, 2009; hit rate 1.6% among 230,000; JMJD2E catalytic domain, FDH-coupled NADH fluorescence (FDH is formaldehyde dehydrogenase);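 further: potency means the concentration at half of the fitted maximal effect; 0% = wells with enzyme and -100% = buffer wells without enzyme; nearly all actives have a fitted effect of over 50% in size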
Target sequence (B2RXH2 1-337 limits assumed): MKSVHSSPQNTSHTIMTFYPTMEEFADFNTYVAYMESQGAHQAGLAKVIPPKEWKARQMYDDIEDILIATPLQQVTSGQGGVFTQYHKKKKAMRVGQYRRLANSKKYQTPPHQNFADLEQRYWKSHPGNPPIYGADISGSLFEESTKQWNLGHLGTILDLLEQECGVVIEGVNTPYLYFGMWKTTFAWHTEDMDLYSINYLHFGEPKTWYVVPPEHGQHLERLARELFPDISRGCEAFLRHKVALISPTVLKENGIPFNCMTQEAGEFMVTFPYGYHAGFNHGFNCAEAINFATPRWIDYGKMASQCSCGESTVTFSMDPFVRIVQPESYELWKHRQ
FBPA coupling cs = qHTS Assay for Inhibitors of Fructose-1,6-bisphosphate Aldolase from Giardia Lamblia: Coupling assay counterscreen; coupling enzyme system counterscreen, AmpLite Red fluorescence; activity change, negative = inhibition, % at 58.2 µM, hits read low; hit rate 0.67% among 290,000; AID 2472, 2010; in the data active means activity change below about -30%
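Counterscreen lacking aldolase: glyceraldehyde-3-phosphate coupling-enzyme reagent preincubated 10 min at RT with compound (at 57.5 uM final), then substrate/coupling system with AmpLite Red added; fluorescence read at 525/598 nm after 20 min RT.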
Tau ThT inhib = qHTS for Inhibitors of Tau Fibril Formation, Thioflavin T Binding; Potency, µM (series often up to 57.4 µM), inactives show at the highest dose activity, negative = inhibition, most hits filed as inhibitors; hit rate 2.1% among 270,000; recombinant tau K18 P301L, heparin-induced fibrillization, ThT fluorescence; Microtubule-associated protein tau (Homo sapiens), P10636; further: potency means the concentration at half of the fitted maximal effect; nearly all actives have a fitted effect of over 55% in size
Target sequence (P10636 561-689 P618L limits assumed): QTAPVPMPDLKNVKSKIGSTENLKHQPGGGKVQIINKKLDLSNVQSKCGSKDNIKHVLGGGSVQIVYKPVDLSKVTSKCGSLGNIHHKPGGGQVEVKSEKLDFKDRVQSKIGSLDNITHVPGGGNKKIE
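ThT emission at 510 nm, taken 1 hr after adding 30 uM dye, quantifies aggregates formed when 20 uM heparin acts on human tau K18 P301L for 6 hr at 37 C.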
Tau fluor counter = Counterscreen qHTS for Inhibitors of Tau Fibril Formation, Fluorescence Polarization | tau K18 P301L (four-repeat tau fragment) Alexa594 fluorescence, heparin fibrillization | Potency, µM (top dose mostly 57.7 µM), without a hit: at the highest dose activity change, negative = decrease | hit rate 0.93% among 280,000 | AID 1463, 2008; further: potency means the concentration at half of the fitted maximal effect; nearly all actives have a fitted effect of over 55% in size
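Human K18 P301L tau (15 uM unlabeled plus 0.24 uM Alexa 594-labeled, final) in 100 mM sodium acetate pH 7 was mixed with compound and 20 uM heparin and incubated 6 hr at 37 C.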
Tau FP inhib = qHTS for Inhibitors of Tau Fibril Formation, Fluorescence Polarization; Potency, µM (highest dose often 57.7 µM), without a hit: top-dose activity, negative = inhibition, actives largely listed as inhibitors; hit rate 0.39% among 280,000; K18 P301L tau heparin fibrillization, Alexa594 FP, 6 h; Microtubule-associated protein tau (Homo sapiens), P10636; further: potency means the concentration at half of the fitted maximal effect; nearly all actives have a fitted effect of over 55% in size
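Human tau K18 […] P301L fragment, 15 uM unlabeled plus 0.24 uM Alexa 594-labeled tau (final), with compound and 20 uM heparin in 100 mM sodium acetate pH 7; 6 hr at 37 C, then Alexa 594 FP read.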
Sfp inh = qHTS Assay for Inhibitors of Bacillus subtilis Sfp phosphopantetheinyl transferase (PPTase); 4'-phosphopantetheinyl transferase ffp (Bacillus subtilis), Q9F4F7; Biochemical Sfp PPTase activity, qHTS; AID 1490, 2009; Potency, µM, for the others: largest response in the series, negative = inhibition, most hits filed as inhibitors; hit rate 3.5% among 310,000;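 further: the enzyme is Sfp with the accession as filed and its product quenches rhodamine fluorescence; potency means the concentration at half of the fitted maximal effect; 0% = enzyme reaction without inhibitor and -100% = no enzyme wells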
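Buffer: 50 mM Hepes-Na pH 7.6, 10 mM MgCl2, 0.01% Nonidet P-40, 0.01% BSA. Enzyme 15 nM, pre-exposed to compound 15 min; substrates then added and fluorescence change tracked over 30 min.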
* marks the source's active call; other numbers are inactive results; i = inactive; u = inconclusive; x = not tested or not shown; ! = not active in a repeat; [ ] = dose if it differs, or a comment. Unless noted, the call rests on the fitted dose curve; in most records, active means well fitted curve in the direction sought with a large enough effect; inconclusive means small, poorly fitted or top-dose-only effect, or another doubt; inactive means no such curve, though single readings can be large; an effect the other way counts as inactive or inconclusive. Unless noted, on the % scale 0 is the no-effect control and ±100 the full control effect.

SMILES | JMJD2E inh | FBPA coupling cs | Tau ThT inhib | Tau fluor counter | Tau FP inhib | Sfp inh
Nc1cnc(Br)cc1Br | -3% | 2 | 2% | 2% | 1% | -9%
COC(=O)[C@H](C)[C@H](CC(C)C)NC(=O)[C@H](C)[C@H](CC(C)C)NC(=O)c1ccccn1 | x | 0 | x | x | x | 16%
CC(=O)c1cccc(NC2c3ncccc3C(=O)N2Cc2ccco2)c1 (stereo not given) | -14% | 0 | u | -12% | -3% | 79µM*
C/C(=N\Nc1ccc([N+](=O)[O-])cc1)c1ccc(O)cc1 | -12% | -11 | 3.2µM* | u | 13% | 6%
Cc1ccc2c(c1)N(C(=O)CCC(=O)NCc1cccc(F)c1)CC(C)O2 (stereo not given) | x | x | 1% | -2% | -4% | x
COC/C=C/C1=CC2=CC(=O)C(C)(OC(=O)c3cnc4ccccc4n3)C(=O)C2=CN1CCCCO (stereo not given) | 8.9µM*! | -32*! | 13µM* | -17%[11.6 µM] | u | -5%
CCOc1ccc(NC(=O)Cn2c(=O)n(Cc3ccc(C(=O)NCc4ccc5c(c4)OCO5)cc3)c(=O)c3ccccc32)cc1 | x | x | -3% | -21% | 28µM* | x
NC(=O)c1sc2nc3c(c(-c4cccs4)c2c1N)CCCC3 | -18% | -2 | -15% | -5% | 11% | -17%
COc1ccc(Nc2ncnc3sc(-c4ccccc4)cc23)cc1 | u | 3 | u | 7.9µM*[quencher] | u | -1%
Cc1cccc(-c2nnc3sc(-c4ccccc4C)nn23)c1 | -7% | -1 | u | -5% | 7% | 50µM*
CCOC(=O)C1(C)C(C(=O)OC)=C(c2ccc(OC)cc2)c2ccccc2N1C(=O)OC (stereo not given) | x | -2 | -12%[81.4 µM] | -6%[81.3 µM] | 13%[81.3 µM] | -14%
Cc1cccc(NC(=S)NNC(=O)c2ccco2)c1 | 0% | 1 | -5% | -14% | -13% | 0%
CC(C)N=c1scc(-c2cccs2)n1/N=C/c1ccc(O)c(O)c1O | 28µM* | -17 | 16µM* | 20µM*[quencher] | u | 11µM*
CN(/C=C/C(=C\C=[N+](C)c1ccccc1)OCCCS(=O)(=O)[O-])c1ccccc1 | 0% | -11 | u | -11% | -12% | 79µM*
CCSc1nn(CC(=O)Nc2ccc(C(=O)OC)cc2)c(N)c1S(=O)(=O)c1ccc(C)cc1 | x | x | -2% | u | 25µM* | x
Cc1ccc(CSc2ncc(Cl)c(C(=O)Oc3ccccc3F)n2)cc1 | x | x | 16µM* | -24% | -12% | x
COc1ccc(-n2nnc3c(SC(C(C)=O)C(=O)N(C)C)ncnc32)cc1 (stereo not given) | x | x | x | x | x | 18µM*
CC(=O)N1CCN(C(=S)c2ccc(N(C)C)cc2)CC1 | -4% | 6 | 0% | -2% | -6% | 35µM*
Nc1ccc(C(=O)N2CCCC2)cc1 | 4% | -2 | -4% | -3% | -8% | 6%
O=C(O)CN1C(=O)C2C3CC(C2C1=O)C1C(c2ccc(F)cc2)c2sc(=O)[nH]c2SC31 (stereo not given) | -7% | 3 | u | -11% | -11% | 45µM*
CCOC(=O)Cn1c(=O)n(Cc2ccco2)c(=O)c2ccc(C(=O)NCCc3ccccc3)cc21 | u | -4 | u | -30% | -1% | 56µM*
COc1ccc(CN2CCNC(=O)C2CC(=O)N(C)Cc2nccs2)cc1OC (stereo not given) | x | -4 | x | x | x | -13%
Oc1ccc(-c2nc3c4c(ncn3n2)-c2ccccc2CC42CCCC2)cc1 | 1% | -4 | 5% | u | 22µM* | 32%
COc1ccc(S(=O)(=O)N(C)c2c(C)n(C)n(-c3ccccc3)c2=O)cc1OC | -1% | 2 | 10% | -2% | -11% | 7%
C[n+]1ccccc1/C=C1\Sc2ccccc2N1CCO | x | -1 | x | x | x | 7%
SMILES | JMJD2E inh | FBPA coupling cs | Tau ThT inhib | Tau fluor counter | Tau FP inhib | Sfp inh
CCOC(=O)c1cnc2ccccc2c1NCc1ccco1 | u | 0 | u | -30% | -4% | 45µM*
CN1CCN(C2=C(NS(=O)(=O)c3cccs3)C(=O)c3ccccc3C2=O)CC1 | -5% | -31* | u | -10% | -19% | 3%
CN1CCN(c2ncc3nc(-c4ccccc4)c(=O)n(CCC#N)c3n2)CC1 | x | -2 | x | x | x | 3%
O=C(CSc1cccc2cccnc12)N/N=C/c1ccc(O)cc1 | u | -18 | u | -7% | 0% | 18%
N/C(Cc1cccc2ccccc12)=N\OC(=O)Cc1cccs1 | 4% | -40* | 13% | 11% | 8% | 13%
O=C(N/N=C/c1c[nH]c2ccccc12)c1cccc([N+](=O)[O-])c1 | 1% | -2 | u | u | u | 6%
COc1ccc(CCN2C(=O)c3oc4cc(C)cc(C)c4c(=O)c3C2c2ccc(F)cc2)cc1OC (stereo not given) | x | x | 2% | 5% | 9% | x
COc1cc(NC(=O)c2cc3c(Cl)nc4ccccc4c3s2)cc(OC)c1OC | -12% | 3 | u | 8.9µM*[quencher] | 8% | 0%
COC(=O)C1=C(C)NC(=O)/C1=C\c1cc(C)n(-c2cc(C)cc(C)c2)c1C | -20% | 0 | 20µM* | u | 1% | -12%
Cc1ccc(NC(=S)NCc2cccnc2)cc1 | -3% | -23 | 3% | -1% | -6% | 2%
C=CCN=C1NN=C(c2ccc3c(c2)OCCO3)CS1 | u | 1 | u | 1% | -2% | 1%
COc1cccc(/C=N/Nc2snc(SC)c2C#N)c1 | i | -2 | u | u | 5% | 56µM*
O=C(Nc1ccc(F)c(F)c1)c1ccc(=O)n(Cc2ccc(F)cc2)c1 | x | x | 0% | u | u | x
CCOc1ccc(Cn2c(=O)sc3ccccc32)cc1 | -3% | 11 | -6% | -18% | 5% | -13%
COc1c(O)cccc1O | -7% | 3 | 7% | -3% | 5% | 9%
c1ccc(C2[C@H]3CN(Cc4cccnc4)[C@H](c4ccccc4)C34CC2(c2ccccc2)C4)cc1 (stereo not given in full) | -11% | -1 | -5% | -2% | 5% | u
c1ccc(-c2ccc(-c3ccccn3)nn2)nc1 | u | -4 | -8% | 0% | -15% | 16µM*
Cc1cc(NC(=O)c2cc(-c3ccccc3C)nc3ccccc23)no1 | -4% | -2 | -6% | -12% | 6% | 1%
Fc1ccc(Br)cc1C1C=C(c2ccc(Br)s2)Nc2ncnn21 (stereo not given) | 28µM* | 6 | -13% | -20% | -6% | 56µM*
